Screening data from PubChem BioAssay.
A selection: hits, their analogues and other compounds. The true share with any hit is near 12%.
G9a block – inhibitors of human histone lysine methyltransferase G9a. Q96KQ7. G9a H3K9 monomethylation, AlphaScreen, 2 h. Potency, µM (highest dose often 102 µM), for inactives: top-dose activity, negative = inhibition, hits mostly inhibitors. 8.8% of 350,000 active; note: % is set by controls: 0 for no effect and ±100 for the full control effect; nearly all actives have a fitted effect of over 75% in size
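Quantitative HTS format: methyltransferase activity on a biotin-tagged H3K9 peptide is measured by AlphaScreen, using a rabbit anti-monomethyl-H3K9 antibody with streptavidin donor and anti-IgG acceptor beads. Final levels are 20 nM enzyme, 500 nM peptide, 20 uM SAM; 2 h RT.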
HP1b chromo inh – blocks HP1-beta chromodomain binding to methylated histone tails. P83916. AlphaScreen HP1-beta / biotin-H3K9me3 peptide binding. Potency, µM (top dose mostly 114 µM), for the others: at the highest dose activity change, negative = inhibition, usual class: inhibitors. 0.56% of 390,000 active; note: nearly all actives have a fitted effect of over 70% in size
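HP1-beta protein (50 nM final) preincubated 30 min at room temperature with biotinylated H3(1-18)K9me3 peptide (50 nM) in PBS pH 7.4, 0.01% Tween-20, then compound added for 30 min. AlphaScreen streptavidin donor/nickel chelate acceptor beads (10 ug/mL final), 30 min dark, luminescence read.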
JMJD2A Tudor – inhibitors of human JMJD2A Tudor domain; AlphaScreen JMJD2A-Tudor / H3K4me3 peptide binding; O75164; Potency, µM (titrated, usually from 114 µM), for the others: top-dose activity change, negative = inhibition, most hits filed as inhibitors; 4.4% of 390,000 active; AID 504339; note: % is set by controls: 0 for no effect and ±100 for the full control effect; nearly all actives have a fitted effect of over 50% in size
Sfp PPTase inh – blocks B. subtilis Sfp PPTase activity; Potency, µM, for inactives: largest response in the series, negative = inhibition, hits mostly inhibitors; 3.5% of 310,000 active; Q9F4F7; Biochemical Sfp PPTase activity, qHTS;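 note: the enzyme is Sfp with the accession as filed and its product quenches rhodamine fluorescence; 0% = enzyme reaction without inhibitor and -100% = no enzyme wells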
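Reaction rates are the 30-min fluorescence difference (ex 525, em 598 nm) in wells containing 15 nM Sfp, 5 uM rhodamine-CoA and 12.5 uM BHQ-2-YbbR at pH 7.6 with 10 mM MgCl2.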
PLK1 PBD block – PLK1 (human) polo-box domain binding inhibition. P53350. Plk1 PBD binding of FITC phosphopeptide, fluorescence polarization. Potency, µM, without a hit: max response, negative = inhibition, hits mostly inhibitors. 2.8% of 360,000 active; note: series mostly up to about 57 µM; % is set by controls: 0 for no effect and ±100 for the full control effect; nearly all actives have a fitted effect of over 65% in size
Target sequence (P53350 whole entry, looked up, the tested form may be a part): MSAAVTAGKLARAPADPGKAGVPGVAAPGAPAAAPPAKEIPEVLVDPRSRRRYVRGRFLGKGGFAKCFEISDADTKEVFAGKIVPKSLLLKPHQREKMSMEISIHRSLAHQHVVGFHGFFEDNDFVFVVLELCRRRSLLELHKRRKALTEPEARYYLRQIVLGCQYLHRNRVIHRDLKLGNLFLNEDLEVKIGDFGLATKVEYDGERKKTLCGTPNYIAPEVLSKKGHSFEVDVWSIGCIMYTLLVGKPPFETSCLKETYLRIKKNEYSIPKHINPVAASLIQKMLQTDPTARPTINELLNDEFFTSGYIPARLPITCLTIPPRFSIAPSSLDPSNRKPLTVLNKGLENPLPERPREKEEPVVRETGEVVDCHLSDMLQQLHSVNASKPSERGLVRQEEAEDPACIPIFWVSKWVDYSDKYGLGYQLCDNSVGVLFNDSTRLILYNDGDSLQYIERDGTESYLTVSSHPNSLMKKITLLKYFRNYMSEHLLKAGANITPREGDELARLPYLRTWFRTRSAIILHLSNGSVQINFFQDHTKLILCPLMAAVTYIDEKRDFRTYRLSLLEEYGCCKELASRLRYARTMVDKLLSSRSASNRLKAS
BAZ2B inh – BAZ2B (human) inhibition; 4.4% of 360,000 active; AlphaScreen BAZ2B-H3K14Ac peptide displacement; Potency, µM (doses to about 114 µM), without a hit: at the highest dose activity change, negative = inhibition, hits mostly inhibitors; AID 504333; Q9UIF8; note: % is set by controls: 0 for no effect and ±100 for the full control effect; nearly all actives have a fitted effect of over 60% in size
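Protein-peptide AlphaScreen: BAZ2B 50 nM, b-H3K14Ac 50 nM, 1x PBS pH 7.4 + 0.01% Tween-20. Preincubation 30 min RT; cpd 30 min RT (top 110 uM); beads 20 min RT, light-protected.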
The depositor's hits bear a star; ? = inconclusive; . = no result shown; ! = not confirmed by another sample; [ ] = remark or other dose. Calls come from the whole dose curve; as a rule, active = well fitted curve in the direction sought with a large enough effect; inconclusive = small, poorly fitted or top-dose-only effect, or another doubt; inactive = no such curve, though single readings can be large; an effect the other way counts as inactive or inconclusive. Potency is the fitted concentration of half-maximal effect.

SMILES | G9a block | HP1b chromo inh | JMJD2A Tudor | Sfp PPTase inh | PLK1 PBD block | BAZ2B inh
O=C(c1ccc([N+](=O)[O-])cc1)N1CCSC1c1ccc(Cl)cc1 (centres undefined) | ? | 16% | -32% | 12% | 1% | -38%
O=c1[nH]c(NNC(=S)NC2CCCCC2)nc2c1C1(CCCC1)Cc1ccccc1-2 | -8%[12.7 µM] | 2% | ? | 79µM* | -4% | -30%
CCN(CC)CCNC(=O)c1cn(CC)c2ccc(S(=O)(=O)N3CCc4ccccc4C3)cc2c1=O | -5%[59 µM] | 12% | -29% | 12% | 27µM* | -6%
CCn1c(SCC(=O)Nc2ccc3c(c2)OCCO3)nnc1-c1ccco1 | -40%[12.7 µM] | -1% | -17% | 10% | -9% | 3%
CCOC(=O)c1c(NC(=O)COc2ccccc2Br)sc2c1CCCCC2 | 10µM* | -6% | -5% | . | . | 14%
COc1cc(/C=N/Nc2ccc(Cl)c(C(=O)O)c2)ccc1OC(=O)c1ccccc1F | 40µM* | -11% | ? | -22% | ? | ?
COc1ccc(CCNC(=O)C(=O)c2c[nH]c3ccccc23)cc1 | 26%[59 µM] | . | . | 23% | . | .
CCc1ccccc1N(C)C(=O)c1sc2nc3n(c(=O)c2c1C)CCCCC3 | ? | 40% | -13% | . | . | -26%
Cc1nc(CN(C)c2ncnc3cc(-c4ccc5c(c4)OCO5)ccc23)cs1 | . | . | 89µM* | . | . | .
O=C(Nc1cccc(S(=O)(=O)Nc2ccc(Cl)cc2)c1)c1ccc(Cl)nc1 | 79µM* | 45% | -25% | 11% | -16% | -3%
COc1ccc(C2C(C(=O)c3ccco3)=C(O)C(=O)N2c2nnc(C)s2)cc1OC (centres undefined) | 50µM* | -6% | 25µM* | -23% | -7% | -3%
Cc1n[nH]c(=O)c2c(NC(=O)CSc3ccccc3Cl)oc(C)c12 | 32µM* | 0% | -18% | . | ? | 13%
Cc1cc(NC(=O)CN2C(=O)c3cccnc3Sc3ccccc32)ccc1Br | 25%[59 µM] | 11% | -6% | . | . | -6%
CC(C)(C)NC(=O)C(c1ccncc1)N(C(=O)Cn1nnc(-c2ccc(F)cc2)n1)c1ccccc1 (centres undefined) | 22µM* | -4% | ? | 20µM* | 27µM* | ?
CC1CCCC(C)N1C(=O)COC(=O)CSc1ccc(C(N)=O)cc1[N+](=O)[O-] (centres undefined) | 45µM* | -4% | -22% | . | 0% | 1%
Cc1cccc(NS(=O)(=O)c2ccc(C)c(C(=O)NCC(c3ccco3)N3CCCCC3)c2)c1 (centres undefined) | ? | 8% | -26% | . | -4% | -3%
CN(Cc1ccccc1)Cc1ccccc1 | -2%[12.7 µM] | . | . | 24% | . | .
O=C1N=C(N2CCOCC2)S/C1=C/c1ccc(-c2ccccc2Cl)o1 | -14%[59 µM] | 13% | -19% | -2% | -22% | 12%
COc1ccc(C(C)n2c(C)c3c(C)nnc(C)c3c2C)cc1 (centres undefined) | ? | -14% | ? | -16% | -20% | 89µM*!
Cc1ccc(-c2cc(C(F)F)nc(N3CCOCC3)n2)cc1 | 162%[59 µM] | . | 234% | -30% | -9% | 101%
O=[N+]([O-])c1ccc2c(c1)[nH]c(=S)n2-c1ccccc1 | 3.2µM* | -11% | ? | -99% | 6µM* | ?
CCn1c(=O)c(C(=O)NCc2cccnc2)c(O)c2ccccc21 | 6%[59 µM] | 18% | 40µM* | 8% | 4% | 29%
Nc1nonc1-n1nnc(C(=O)N/N=C/c2ccc(Cl)cc2Cl)c1CN1CCCCC1 | 35µM* | 53% | -6% | 22% | 0% | -5%
COCCN(C(=O)c1ccc(N2CCCC2=O)cc1)c1c(N)n(Cc2ccccc2)c(=O)[nH]c1=O | 7.9µM* | 35% | -12% | . | -13% | 6%
Cc1cccc(-n2c(C)nc3cc(C(=O)NCCC4=CCCCC4)ccc32)c1 | -22%[59 µM] | -16% | -34% | . | . | -18%
SMILES | G9a block | HP1b chromo inh | JMJD2A Tudor | Sfp PPTase inh | PLK1 PBD block | BAZ2B inh
COC(=O)/C=C1/SC(=NC(=O)c2ccc(F)cc2)NC1=O | ? | 15% | -12% | 28µM* | -20% | -13%
CSc1ccc(S(=O)(=O)NCC(=O)OCC(=O)NCc2cccs2)cc1[N+](=O)[O-] | ? | 7% | -8% | . | 0% | -20%
COCCN(C(=O)COC(=O)c1ccc(C)s1)c1c(N)n(Cc2ccccc2)c(=O)[nH]c1=O | -3% | 22% | -5% | . | -4% | 13%
CCc1cc2c(=O)[nH]c(-c3ccccn3)nc2s1 | 26%[59 µM] | 36% | 25µM* | -31% | -25% | 28µM*
Cc1ccc(/C=C2\SC(=S)N(CCC(=O)NNC(=O)c3ccncc3)C2=O)cc1 | . | -14% | -15% | -12% | 3% | 2%
CCC(Oc1ccc(F)cc1)C(=O)Nc1nc2c(s1)CCCC2 (centres undefined) | -17%[59 µM] | 52% | -24% | . | . | -18%
COC(=O)CNC(=O)C(C)(C)Oc1ccc(Cl)cc1 | -2%[59 µM] | -6% | -18%[11.4 µM] | -2% | -26% | 11%
CCC(=O)Nc1cc(C)c(NC(=O)C23CC4CC(CC(C4)C2)C3)cn1 | 1.1µM* | 51% | 1% | -13% | -9% | 13%
Cc1oc(-c2ccc3c(c2)OCCO3)cc1C(=O)NCC(=O)O | . | -9% | ? | -20% | ? | 7%
Cn1c(SCc2ccccc2)nnc1-c1cnccn1 | . | 20% | -4% | -10% | -14% | -18%
COc1ccccc1-n1cc(-c2ccc(C)cc2)[nH]c1=S | ? | -22% | ? | -6% | -6% | ?
CC(C)Cn1[nH]c2c3c(ccc2c1=O)C(=O)c1ccccc1C3=O | ? | -22% | -30% | -3% | -5% | 10µM*
COCc1cc(=O)n2[nH]c(-c3ccco3)cc2n1 | ? | 28% | -17% | -7% | -4% | -14%
COC(=O)CCCn1nc(NC(=O)COc2ccc(F)cc2)cc1C | 18% | 10% | -8% | 12% | -3% | 3%
Cc1ccc(C(=O)N/N=C/c2cn(Cc3ccccc3)c3ccccc23)cn1 | . | 15% | ? | -12% | -5% | -30%
CCCCOCCCNC(=O)c1cccc(OC)c1 | 7%[59 µM] | 40% | 7% | 6% | -17% | -6%
Cc1n[nH]c(=S)n1/N=C/c1c(O)ccc2ccccc12 | . | 43% | ? | 63µM* | -21% | -13%
O=c1cc(CO)oc(CN2CCN(CCO)CC2)c1O | ? | -2% | 2.8µM* | -26% | -8% | -30%
CCn1c(SCC(=O)c2ccc3c(c2)OCCO3)nnc1C(C)C | 45µM* | -12% | -16% | ? | -17% | 0%
COc1cccc(CN(C)Cc2nc(C3CC3)no2)c1 | 21% | 16% | 0% | 8% | -15% | 2%
